In PubChem BioAssay (NCATS) one finds Potency, outcome and IC50 (viability decrease) data, which are given here for 35 molecules.

Inconclusive results are not listed. Active and inactive are the calls of the source. Calls come from the whole dose curve; as a rule, active = well fitted curve in the direction sought with a large enough effect; inconclusive = small, poorly fitted or top-dose-only effect, or another doubt; inactive = no such curve, though single readings can be large; an effect the other way counts as inactive or inconclusive.

A short description of assay [1]: qHTS Screen of the MIPE 4.0 Collection Against Ewings Sarcoma (TC71) (AID 1259253). Note: nearly all actives have a fitted effect of over 40% in size. Note: potency is the fitted concentration of half-maximal effect. The method, boiled down: (§1)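 Dose series incubated 48 h with cells in RPMI plus 5% FBS, glutamine and penicillin/streptomycin; cell viability then quantified via CellTiter-Glo.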
A short description of assay [2]: qHTS assay to identify small molecule inhibitors of chordoma cells - UCH-1 (AID 1259355). Note: nearly all actives have a fitted effect of over 55% in size. The method in brief: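 Cells (800/well) were seeded and left overnight at 37 C, 5% CO2, then treated with drugs at 15 concentrations plus a combination mix of auranofin, camptothecin, doxorubicin, rubitecan and topotecan. Viability after 48hr was read by CellTiter-Glo luminescence.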
(qHTS replaces the single test concentration by a dilution series.)

A short description of assay [3]: qHTS assay to identify small molecule inhibitors of chordoma cells - UCH-2 (AID 1259356). Note: series mostly up to about 46 µM.
Assay [4] is described as follows: Identifying Small Molecule Inhibitors of Pancreatic Cancer Stem Cells (Panc1, Spheroid) (AID 1259359).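 Note: potency is the fitted concentration of half-maximal effect; compound exposure lasted 48 h before reading.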 Particulars: Panc1 spheroid cancer stem cell viability. The method in brief:
(§2)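 After a 4 h attachment period, compounds were pinned into wells and cultures held 48 h under standard incubator conditions. Viability was then measured as CellTiter-Glo luminescence following 10 min at room temperature.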

Assay [5] can be described thus: Identifying Small Molecule Inhibitors of Pancreatic Cancer Stem Cells (Panc1, Adherent) (AID 1259362). Note: potency is the fitted concentration of half-maximal effect. Particulars: Potency: viability. The method, boiled down: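 Pre-formed 14-day tumor spheroids or adherent cells dosed and incubated 48 h, 37C, 5% CO2. Viability assessed by CellTiter-Glo.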
Assay [6] can be described thus: Identifying Small Molecule Inhibitors of Pancreatic Cancer Stem Cells (A2780, Spheroid) (AID 1259357). Note: potency is the fitted concentration of half-maximal effect.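 Note: spheroids pre-formed over 14 days in stem cell medium on hydrogel; compound exposure lasted 48 h before the ATP luminescence read.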 Particulars: Potency: A2780 spheroid viability. The method, boiled down:
as §2

Assay [7] can be described thus: qHTS Screen of the MIPE 4.0 Collection Against Ewings Sarcoma (TC32) (AID 1259256). Note: nearly all actives have a fitted effect of over 45% in size. Note: potency is the fitted concentration of half-maximal effect. The method in brief:
as §1

A short description of assay [8]: Identifying Small Molecule Inhibitors of Pancreatic Cancer Stem Cells (SN12C, Adherent) (AID 1259358).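 Note: cell survival measured after 48 h of compound exposure.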 Note: potency is the fitted concentration of half-maximal effect. The method, boiled down:
(§3)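 Endpoint: ATP-based luminescence, 48 h drug exposure. Bortezomib at 9.2 uM final as full-kill control; DMSO vehicle as negative control; activity normalized between vehicle and cell-free wells.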

The nature of assay [9]: Identifying Small Molecule Inhibitors of Pancreatic Cancer Stem Cells (A278, Adherent) (AID 1259361).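 Note: viability read after 48 h compound exposure; nearly all actives have a fitted effect of over 35% in size.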 The method, boiled down: as §3
The nature of assay [10]: qHTS Screen of the MIPE 4.0 Collection Against Ewings Sarcoma (EW8) (AID 1259255). Note: nearly all actives have a fitted effect of over 35% in size. Note: potency is the fitted concentration of half-maximal effect. The method, boiled down:
as §1

With `O=C(Nc1cccc(Br)c1)c1cccc(S(=O)(=O)N2CCCCCC2)c1`, in assay [1], the Potency is 23.5 µM (active).
Same read-out and setting: for `O=C(NCc1ccncc1)C12C[C@H]3C[C@@H](C1)CC(c1ccc(Cl)cc1)(C3)C2` the value was 26.4 µM (active).
With `CCn1cc(C(=O)O)c(=O)c2ccc(C)nc21`, the Potency result in [2] is “inactive”. Further, the outcome in assay [3] was inactive.
Regarding `C[N+]1(C)[C@@H]2CC(OC(=O)[C@H](CO)c3ccccc3)C[C@H]1[C@H]1O[C@@H]12` (some centres undefined), in assay [2], the Potency result is “inactive”. Moreover, the result in assay [3] was inactive.
Consider `O=C1C(Cl)=C(NCCN2CCOCC2)C(=O)c2ncccc21`, for which the figures for the Potency in assay [4] and in assay [5] were 3.72 µM (active) and 1.66 µM (active), respectively.
Consider `CC(=O)Nc1ccc([C@H](C)C(=O)Nc2ncc(C(C)C)s2)cc1`, for which, in assay [4], the Potency was 8.33 µM (active).
Turning to `O=C(Nc1ccccc1-c1cn2c(CN3CCNCC3)csc2n1)c1cnc2ccccc2n1`, the Potency in assay [1] is 23.5 µM (active). Also, the Potency entry in assay [6] and in [5] was “inactive” each time.
As for `COc1cc2ncnc(-n3nc(-c4ccccn4)nc3N)c2cc1OC`, the Potency in assay [1] is 18.7 µM (active); in [7], 18.7 µM (active); in assay [8], 5.9 µM (active); in assay [5] it was 18.7 µM (active). For the same molecule, in [6], the Potency result is “inactive”. In assay [9], the IC50 (viability decrease) is 3.32 µM (active).
Take `COc1cccc(-c2cc(=O)c3ccccc3o2)c1N`: the Potency entry in [10] is “inactive”.
Same read-out and setting: for `O=c1c(-c2ccc(O)cc2)coc2cc(O)ccc12` the value was “inactive”.
On the same count and under the same terms, for `CNC(=O)c1ccc2cc(C3(O)CCn4cncc43)ccc2c1` (centres undefined) the value was “inactive”.
`O=C(O)c1cc(O)c2c(c1)C(=O)c1cccc(O)c1C2=O`: the Potency result in [1] and in assay [7] was “inactive” throughout.
On to `COc1cc(N2CCC(N3CCN(C)CC3)CC2)ccc1Nc1ncnc(Nc2ccccc2S(=O)(=O)C(C)C)n1`, for which the Potency in assay [10] is 20.9 µM (active).
Consider `Cc1ccc(/C=N/NC(=O)c2ccccc2Oc2ccccc2)o1`, for which, in assay [1], the Potency is 20.9 µM (active). For the same molecule, the Potency entry in assay [7] was “inactive”.
As for `Nc1ncnc2c1nc(Cl)n2[C@@H]1O[C@H](CO)[C@@H](O)[C@@H]1O`, the Potency was 26.4 µM (active) in assay [1] and 20.9 µM (active) in assay [7].
For the molecule `C[C@]12CCC3c4ccc(O)cc4CCC3C1CCC2=O` (some centres undefined), the values for the Potency in assay [1] and in [7] were 14.8 µM (active) and 6.62 µM (active), respectively.
For `Cc1ccn(-c2ccc(-c3ncco3)cc2)c(=O)c1-c1ccc2nc(N)ncc2c1`, in that order: 16.6 µM (active) and 3.72 µM (active).
Taken in the same sequence, the figures for `CC(C)OC(=O)CCCC=CC[C@@H]1[C@H](C=C[C@@H](O)COc2cccc(C(F)(F)F)c2)[C@H](O)C[C@@H]1O` were 16.6 µM (active) and “inactive”.
For `O=C1Nc2ccc(Cl)cc2C(C#CC2CC2)(C(F)(F)F)O1` (centres undefined), in assay [10], the Potency was 26.4 µM (active).
Turning to `CC(C)(C)C(=O)Oc1ccc2c(c1)nc(NC(=O)c1cccc([N+](=O)[O-])c1)n2CCCO`, the Potency entry in assay [1], in assay [7], in assay [6], in assay [8] and in [5] was “inactive” each time. In [9], the IC50 (viability decrease) is 18.7 µM (active).
`CN(C)CCC=C1c2ccccc2COc2ccc(CC(=O)O)cc21`: the Potency entry in assay [10] is “inactive”.
In the case of `COc1ccc(-c2oc3c(CC=C(C)C)c(OC4O[C@H](CO)[C@@H](O)[C@H](O)[C@@H]4O)cc(O)c3c(=O)c2OC2O[C@@H](C)[C@H](O)[C@@H](O)[C@@H]2O)cc1` (some centres undefined), the Potency in assay [1] and in assay [7] was 26.4 µM (active) throughout.
As to `COc1ccc(-n2c(C)c([N+](=O)[O-])c3ccc(O)cc32)cc1`, the Potency in assay [1] is 16.6 µM (active); in assay [7] it was 26.4 µM (active).
Taken in the same sequence, the figures for `CC(C)(Cc1ccc2ccccc2c1)NC[C@@H](O)COc1cccc(Cl)c1C#N` were 16.6 µM (active) and 14.8 µM (active).
Regarding `CC1CCC(C(=O)N(c2cc(C#CC(C)(C)C)sc2C(=O)O)C2CCC(O)CC2)CC1` (centres undefined), the Potency in [1] was 26.4 µM (active). For the same molecule, the Potency entry in assay [7] was “inactive”.
In the case of `CN[C@@H](C)C(=O)N[C@H]1CN(C(=O)CC(C)C)CC[C@H]2CC[C@@H](C(=O)NC(c3ccccc3)c3ccccc3)N2C1=O`, in assay [10], the Potency entry is “inactive”.
In the case of `CN(C)Cc1ccc(-c2nc3cccc4c3n2CCNC4=O)cc1`, in assay [1], the Potency is 18.7 µM (active). In [9], the IC50 (viability decrease) is 23.5 µM (active).
Take `O=c1cc(N2CCOCC2)oc2c(-c3cccc4c3sc3ccccc34)cccc12`: the Potency in assay [1] is 10.5 µM (active); in [6] it was 26.4 µM (active); in assay [5] it was 23.5 µM (active). In addition, in [9], the IC50 (viability decrease) is 18.7 µM (active).
In the case of `COc1ccc(Cc2ccc(NC(N)=O)cc2)cc1-c1cccc(Cl)c1`, the Potency in assay [1] was 18.7 µM (active); in assay [7] it was 23.5 µM (active).
As to `CC=CC(=O)N(CC)c1ccccc1C`, the Potency result in [10] was “inactive”.
Turning to `CN(C[C@@H]1COCCO1)S(=O)(=O)Nc1ccc2ccc3ncc(-c4cnn(C)c4)cc3c(=O)c2c1`, the Potency in [10] is 18.7 µM (active).
`Nc1ncnc2c1ncn2[C@@H]1O[C@H](CO)C[C@@H]1O`: the Potency entry in [10] was “inactive”.
For `O=C(Nc1cc(Cl)cc2c1[nH]c1cnccc12)c1cccnc1`, the Potency in assay [1] was 23.5 µM (active); in [7], 26.4 µM (active). For the same molecule, the Potency entry in assay [5] was “inactive”.
In the case of `CC[C@]1(O)C[C@@H]2CN(CCc3c([nH]c4ccccc34)[C@@](C(=O)OC)(c3cc4c(cc3OC)N(C=O)[C@@H]3C45CCN4CC=C[C@](CC)([C@H]45)[C@@H](OC(C)=O)[C@]3(O)C(=O)OC)C2)C1` (some centres undefined), the Potency in assay [1] is 20.9 µM (active). In assay [7], the Potency result was “inactive”.
As for `CC1(C)O[C@H]2C[C@@H]3[C@H]4CCC5=CC(=O)C=C[C@]5(C)[C@@]4(F)[C@@H](O)C[C@]3(C)[C@]2(C(=O)CO)O1`, the Potency entry in [1] was “inactive”. Besides, the result in assay [3] was inactive.
